Test results from PubChem BioAssay (NCATS).
Records with an inconclusive call do not appear. A call without a number means that no potency is given here. The source made the active and inactive calls. Unless noted, the call rests on the fitted dose curve; in most records, active means well fitted curve in the direction sought with a large enough effect; inconclusive means small, poorly fitted or top-dose-only effect, or another doubt; inactive means no such curve, though single readings can be large; an effect the other way counts as inactive or inconclusive.

Target: Aldehyde dehydrogenase, mitochondrial (Homo sapiens) (UniProt P05091)
Test: qHTS for Inhibitors of the Aldehyde Dehydrogenase Family (ALDH2) Confirmatory screens (AID 2061303; active means well fitted inhibition curve with a large enough effect; title and protocol of this record describe different tests; further: nearly all actives have a fitted effect of over 45% in size)
Settings: ALDH inhibition qHTS; series mostly up to 45.4 µM

SMILES | Potency
COc1ccc2c(c1)c(CCN(C)C)cn2S(=O)(=O)c1ccccc1 | inactive
Cc1cc(C(=O)CN2CCCC2)c(C)n1-c1ccc(F)cc1 | inactive
CO[C@@H]1[C@H](O)[C@@H](O[C@@H]2C[C@H]3CC[C@@H]4C(CC[C@]5(C)[C@@H](C6=CC(=O)OC6)CC[C@]45O)[C@@]3(C)[C@H](O)C2)O[C@H](C)[C@@H]1O (some centres not stated) | inactive
C[C@@]1(C(=O)O)CC[C@]2(C)CC[C@]3(C)C4=CC(=O)c5cc(O)c(O)cc5[C@]4(C)CC[C@@]3(C)[C@@H]2C1 | inactive
CCCN(CCC)[C@@H]1CCc2ccc3[nH]c(C#N)cc3c2C1 | inactive
CCN1C[C@]2(COC(=O)c3ccccc3N3C(=O)C[C@H](C)C3=O)CC[C@H](OC)[C@@]34[C@@H]5C[C@H]6[C@H](OC)[C@@H]5[C@](O)(C[C@@H]6OC)[C@](O)([C@@H](OC)[C@H]23)[C@@H]14 | inactive
O=S(=O)(c1ccccc1F)N1CCOc2c(N3CCNCC3)cccc21 | inactive

Tested on: not listed separately
Test: qHTS for Inhibitors of the Aldehyde Dehydrogenase Family (ALDH1A2, ALDH1A3, ALDH2, ALDH3A1) (AID 2061307); further: nearly all actives have a fitted effect of over 50% in size
Settings: ALDH inhibition qHTS; series mostly up to 50.3 µM

SMILES | Potency
COc1ccc2c(c1)c(CCN(C)C)cn2S(=O)(=O)c1ccccc1 | inactive
Cc1cc(C(=O)CN2CCCC2)c(C)n1-c1ccc(F)cc1 | inactive
CO[C@@H]1[C@H](O)[C@@H](O[C@@H]2C[C@H]3CC[C@@H]4C(CC[C@]5(C)[C@@H](C6=CC(=O)OC6)CC[C@]45O)[C@@]3(C)[C@H](O)C2)O[C@H](C)[C@@H]1O (some centres not stated) | inactive
NC1CCc2cc(O)c(O)cc2C1 (configuration not stated) | inactive
C[C@@]1(C(=O)O)CC[C@]2(C)CC[C@]3(C)C4=CC(=O)c5cc(O)c(O)cc5[C@]4(C)CC[C@@]3(C)[C@@H]2C1 | inactive
CCCN(CCC)[C@@H]1CCc2ccc3[nH]c(C#N)cc3c2C1 | inactive
CCN1C[C@]2(COC(=O)c3ccccc3N3C(=O)C[C@H](C)C3=O)CC[C@H](OC)[C@@]34[C@@H]5C[C@H]6[C@H](OC)[C@@H]5[C@](O)(C[C@@H]6OC)[C@](O)([C@@H](OC)[C@H]23)[C@@H]14 | inactive
O=S(=O)(c1ccccc1F)N1CCOc2c(N3CCNCC3)cccc21 | inactive

Target: Aldehyde dehydrogenase, mitochondrial (Homo sapiens) (UniProt P05091)
Test: qHTS for Inhibitors of the Aldehyde Dehydrogenase Family (ALDH2) Primary screen (AID 2061308); further: nearly all actives have a fitted effect of over 55% in size
Settings: ALDH2 enzyme inhibition qHTS, 1536-well; series mostly up to 56 µM

SMILES | Potency
COc1ccc2c(c1)c(CCN(C)C)cn2S(=O)(=O)c1ccccc1 | inactive
Cc1cc(C(=O)CN2CCCC2)c(C)n1-c1ccc(F)cc1 | inactive
CO[C@@H]1[C@H](O)[C@@H](O[C@@H]2C[C@H]3CC[C@@H]4C(CC[C@]5(C)[C@@H](C6=CC(=O)OC6)CC[C@]45O)[C@@]3(C)[C@H](O)C2)O[C@H](C)[C@@H]1O (some centres not stated) | inactive
C[C@@]1(C(=O)O)CC[C@]2(C)CC[C@]3(C)C4=CC(=O)c5cc(O)c(O)cc5[C@]4(C)CC[C@@]3(C)[C@@H]2C1 | inactive
CCCN(CCC)[C@@H]1CCc2ccc3[nH]c(C#N)cc3c2C1 | inactive
CCN1C[C@]2(COC(=O)c3ccccc3N3C(=O)C[C@H](C)C3=O)CC[C@H](OC)[C@@]34[C@@H]5C[C@H]6[C@H](OC)[C@@H]5[C@](O)(C[C@@H]6OC)[C@](O)([C@@H](OC)[C@H]23)[C@@H]14 | inactive
O=S(=O)(c1ccccc1F)N1CCOc2c(N3CCNCC3)cccc21 | inactive
